# Values joined by “and” are separate entries in the source; they are usually repeats but may differ in a detail not shown here. Equal entries are not always repeated.
# What was measured:
# [1] = target: T1, Ephrin type-B receptor 2 (Homo sapiens) (UniProt P29323); conditions: at 1 µM
# T1 sequence (whole entry): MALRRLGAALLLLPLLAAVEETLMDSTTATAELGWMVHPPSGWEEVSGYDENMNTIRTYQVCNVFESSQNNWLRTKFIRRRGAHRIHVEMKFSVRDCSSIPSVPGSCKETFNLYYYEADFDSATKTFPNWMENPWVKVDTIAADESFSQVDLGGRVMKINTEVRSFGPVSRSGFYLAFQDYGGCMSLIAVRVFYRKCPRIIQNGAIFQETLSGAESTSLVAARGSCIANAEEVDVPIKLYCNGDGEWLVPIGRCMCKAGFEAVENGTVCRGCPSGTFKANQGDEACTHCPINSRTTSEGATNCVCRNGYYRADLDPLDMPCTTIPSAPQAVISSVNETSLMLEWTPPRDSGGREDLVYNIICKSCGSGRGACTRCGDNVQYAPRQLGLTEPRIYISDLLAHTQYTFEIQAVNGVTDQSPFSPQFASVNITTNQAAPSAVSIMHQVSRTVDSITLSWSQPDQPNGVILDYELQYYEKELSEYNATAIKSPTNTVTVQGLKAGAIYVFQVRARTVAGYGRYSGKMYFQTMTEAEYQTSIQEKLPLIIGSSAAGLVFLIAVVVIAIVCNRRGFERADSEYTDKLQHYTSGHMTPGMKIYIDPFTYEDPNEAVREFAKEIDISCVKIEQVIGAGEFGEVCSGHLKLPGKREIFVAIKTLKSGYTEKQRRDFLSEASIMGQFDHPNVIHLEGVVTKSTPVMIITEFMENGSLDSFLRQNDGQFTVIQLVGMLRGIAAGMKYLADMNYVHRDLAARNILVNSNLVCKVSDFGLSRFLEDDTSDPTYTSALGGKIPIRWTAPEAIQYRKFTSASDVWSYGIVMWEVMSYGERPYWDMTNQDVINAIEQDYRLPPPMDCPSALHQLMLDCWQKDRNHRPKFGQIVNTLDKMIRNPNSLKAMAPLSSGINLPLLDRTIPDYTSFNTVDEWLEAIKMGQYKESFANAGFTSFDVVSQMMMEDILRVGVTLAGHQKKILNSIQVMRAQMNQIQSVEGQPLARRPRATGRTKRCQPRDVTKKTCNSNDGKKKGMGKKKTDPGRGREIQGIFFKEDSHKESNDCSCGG
# [2] = target: T2, Ephrin type-B receptor 3 (Homo sapiens) (UniProt P54753); conditions: at 0.1 µM
# T2 sequence (whole entry): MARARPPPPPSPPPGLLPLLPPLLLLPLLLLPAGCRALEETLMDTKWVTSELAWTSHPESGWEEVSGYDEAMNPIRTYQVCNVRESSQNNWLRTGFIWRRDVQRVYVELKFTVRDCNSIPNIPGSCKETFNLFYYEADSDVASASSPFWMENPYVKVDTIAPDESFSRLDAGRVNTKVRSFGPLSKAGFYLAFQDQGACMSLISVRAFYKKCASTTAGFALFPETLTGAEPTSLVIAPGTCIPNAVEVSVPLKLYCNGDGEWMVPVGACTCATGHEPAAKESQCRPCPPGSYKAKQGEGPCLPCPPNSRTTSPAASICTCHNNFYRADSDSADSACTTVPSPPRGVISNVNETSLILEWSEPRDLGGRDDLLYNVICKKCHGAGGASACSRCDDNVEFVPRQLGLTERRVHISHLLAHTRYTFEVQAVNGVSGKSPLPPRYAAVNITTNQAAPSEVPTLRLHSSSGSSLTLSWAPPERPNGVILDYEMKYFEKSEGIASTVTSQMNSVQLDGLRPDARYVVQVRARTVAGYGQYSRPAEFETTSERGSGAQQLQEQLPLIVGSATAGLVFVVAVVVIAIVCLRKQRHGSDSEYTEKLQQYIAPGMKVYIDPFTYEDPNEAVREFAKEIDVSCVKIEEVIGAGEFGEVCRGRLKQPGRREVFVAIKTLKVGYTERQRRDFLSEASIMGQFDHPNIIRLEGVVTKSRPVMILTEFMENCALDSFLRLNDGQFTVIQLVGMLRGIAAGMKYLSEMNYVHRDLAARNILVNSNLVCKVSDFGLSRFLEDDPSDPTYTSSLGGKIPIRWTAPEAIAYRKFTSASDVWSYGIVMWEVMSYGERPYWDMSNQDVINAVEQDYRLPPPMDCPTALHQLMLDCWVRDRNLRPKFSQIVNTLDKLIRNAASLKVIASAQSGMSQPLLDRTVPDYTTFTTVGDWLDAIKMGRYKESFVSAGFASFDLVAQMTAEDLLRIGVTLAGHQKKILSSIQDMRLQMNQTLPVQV
# [3] = target: T2, Ephrin type-B receptor 3 (Homo sapiens); conditions: at 1 µM
# [4] = target: T3, Ephrin type-B receptor 4 (Homo sapiens) (UniProt P54760); conditions: at 0.1 µM
# T3 sequence (whole entry): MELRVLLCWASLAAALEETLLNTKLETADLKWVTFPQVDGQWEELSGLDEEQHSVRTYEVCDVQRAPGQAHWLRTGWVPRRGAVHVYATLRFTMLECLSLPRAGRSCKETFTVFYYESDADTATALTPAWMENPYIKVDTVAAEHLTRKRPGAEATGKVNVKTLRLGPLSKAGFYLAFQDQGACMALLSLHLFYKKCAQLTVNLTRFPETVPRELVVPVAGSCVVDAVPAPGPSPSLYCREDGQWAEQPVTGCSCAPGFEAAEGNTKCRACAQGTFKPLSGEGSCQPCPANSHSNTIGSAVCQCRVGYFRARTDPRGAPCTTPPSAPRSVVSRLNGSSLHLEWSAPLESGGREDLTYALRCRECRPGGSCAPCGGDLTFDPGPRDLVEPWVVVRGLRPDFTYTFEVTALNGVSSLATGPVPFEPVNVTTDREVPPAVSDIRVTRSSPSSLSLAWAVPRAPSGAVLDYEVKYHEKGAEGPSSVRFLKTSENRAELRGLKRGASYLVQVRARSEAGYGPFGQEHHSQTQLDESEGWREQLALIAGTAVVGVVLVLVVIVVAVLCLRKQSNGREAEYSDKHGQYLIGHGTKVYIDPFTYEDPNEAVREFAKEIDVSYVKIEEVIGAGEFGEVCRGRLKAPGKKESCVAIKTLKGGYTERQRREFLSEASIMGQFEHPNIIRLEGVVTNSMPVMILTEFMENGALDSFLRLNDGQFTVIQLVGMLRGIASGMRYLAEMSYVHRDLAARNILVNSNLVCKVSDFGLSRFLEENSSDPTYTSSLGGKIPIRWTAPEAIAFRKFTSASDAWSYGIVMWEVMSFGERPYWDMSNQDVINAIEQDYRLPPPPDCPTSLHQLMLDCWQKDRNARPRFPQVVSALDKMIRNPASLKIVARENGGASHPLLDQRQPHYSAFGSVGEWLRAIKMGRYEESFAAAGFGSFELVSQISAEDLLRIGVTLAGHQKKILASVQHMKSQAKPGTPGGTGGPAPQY
# [5] = target: T3, Ephrin type-B receptor 4 (Homo sapiens); conditions: at 1 µM
# [6] = target: Receptor tyrosine-protein kinase erbB-2 (Homo sapiens) (UniProt P04626); conditions: at 0.1 µM
# [7] = target: Receptor tyrosine-protein kinase erbB-2 (Homo sapiens) (UniProt P04626); conditions: at 1 µM
# [8] = target: Receptor tyrosine-protein kinase erbB-4 (Homo sapiens) (UniProt Q15303); conditions: at 0.1 µM
# [9] = target: Receptor tyrosine-protein kinase erbB-4 (Homo sapiens) (UniProt Q15303); conditions: at 1 µM
# [10] = target: Tyrosine-protein kinase Fer (Homo sapiens) (UniProt P16591); conditions: at 0.1 µM;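 note: reported figures are averaged percent inhibition of FER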
# Chain of Tyrosine-protein kinase Fer (Homo sapiens) (P16591 whole entry, looked up): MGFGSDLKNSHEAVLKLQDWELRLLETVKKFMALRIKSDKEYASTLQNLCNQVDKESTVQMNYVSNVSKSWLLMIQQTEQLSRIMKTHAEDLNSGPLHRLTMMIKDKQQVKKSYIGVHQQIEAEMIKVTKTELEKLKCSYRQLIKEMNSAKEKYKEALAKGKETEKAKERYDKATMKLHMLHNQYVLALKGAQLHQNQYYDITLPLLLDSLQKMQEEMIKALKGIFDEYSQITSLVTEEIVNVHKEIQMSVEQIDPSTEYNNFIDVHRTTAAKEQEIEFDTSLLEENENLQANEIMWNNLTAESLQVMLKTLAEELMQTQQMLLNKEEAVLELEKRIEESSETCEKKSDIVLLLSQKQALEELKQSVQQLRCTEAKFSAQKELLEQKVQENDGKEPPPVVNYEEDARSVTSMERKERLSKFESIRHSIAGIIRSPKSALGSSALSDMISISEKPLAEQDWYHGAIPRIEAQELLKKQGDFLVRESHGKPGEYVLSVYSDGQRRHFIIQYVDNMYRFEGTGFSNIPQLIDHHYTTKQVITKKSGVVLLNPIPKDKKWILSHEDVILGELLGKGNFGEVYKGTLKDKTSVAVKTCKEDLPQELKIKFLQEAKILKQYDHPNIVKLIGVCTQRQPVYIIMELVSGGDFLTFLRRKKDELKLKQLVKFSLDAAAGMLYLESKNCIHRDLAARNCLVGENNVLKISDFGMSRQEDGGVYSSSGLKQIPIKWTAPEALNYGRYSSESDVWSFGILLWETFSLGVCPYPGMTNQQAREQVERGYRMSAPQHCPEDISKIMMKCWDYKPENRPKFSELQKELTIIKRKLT
# Chain of Receptor tyrosine-protein kinase erbB-2 (Homo sapiens) (P04626 whole entry): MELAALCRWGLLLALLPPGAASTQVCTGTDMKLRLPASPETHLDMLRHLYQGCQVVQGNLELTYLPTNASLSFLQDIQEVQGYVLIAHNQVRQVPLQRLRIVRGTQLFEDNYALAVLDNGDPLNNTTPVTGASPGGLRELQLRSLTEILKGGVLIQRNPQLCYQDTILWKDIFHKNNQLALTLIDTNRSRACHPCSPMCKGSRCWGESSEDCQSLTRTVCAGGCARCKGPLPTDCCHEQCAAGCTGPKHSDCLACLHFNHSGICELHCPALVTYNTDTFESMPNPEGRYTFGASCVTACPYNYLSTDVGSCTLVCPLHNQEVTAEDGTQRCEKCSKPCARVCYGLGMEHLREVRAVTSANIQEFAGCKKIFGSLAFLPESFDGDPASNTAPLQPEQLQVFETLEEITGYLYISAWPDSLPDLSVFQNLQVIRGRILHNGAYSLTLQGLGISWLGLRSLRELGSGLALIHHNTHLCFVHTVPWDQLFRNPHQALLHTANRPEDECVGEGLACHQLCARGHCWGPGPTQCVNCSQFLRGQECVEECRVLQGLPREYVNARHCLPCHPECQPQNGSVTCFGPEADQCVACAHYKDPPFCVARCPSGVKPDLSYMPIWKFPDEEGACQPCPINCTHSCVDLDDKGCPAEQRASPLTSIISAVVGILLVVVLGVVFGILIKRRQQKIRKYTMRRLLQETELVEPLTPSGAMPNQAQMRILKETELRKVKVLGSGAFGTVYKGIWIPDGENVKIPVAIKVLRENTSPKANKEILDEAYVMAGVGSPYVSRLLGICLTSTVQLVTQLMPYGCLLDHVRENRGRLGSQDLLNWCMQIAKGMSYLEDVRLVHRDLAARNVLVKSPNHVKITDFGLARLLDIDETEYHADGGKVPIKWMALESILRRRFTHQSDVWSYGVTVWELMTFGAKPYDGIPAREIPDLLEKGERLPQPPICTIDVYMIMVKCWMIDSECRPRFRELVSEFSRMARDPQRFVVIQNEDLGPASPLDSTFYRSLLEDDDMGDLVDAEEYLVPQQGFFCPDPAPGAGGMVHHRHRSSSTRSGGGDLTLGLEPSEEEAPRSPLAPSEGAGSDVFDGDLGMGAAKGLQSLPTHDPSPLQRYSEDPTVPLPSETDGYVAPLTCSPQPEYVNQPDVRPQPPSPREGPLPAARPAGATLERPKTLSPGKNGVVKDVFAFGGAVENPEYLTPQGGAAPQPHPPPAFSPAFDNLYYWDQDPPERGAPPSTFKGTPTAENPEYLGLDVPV
# Chain of Receptor tyrosine-protein kinase erbB-4 (Homo sapiens) (Q15303 whole entry): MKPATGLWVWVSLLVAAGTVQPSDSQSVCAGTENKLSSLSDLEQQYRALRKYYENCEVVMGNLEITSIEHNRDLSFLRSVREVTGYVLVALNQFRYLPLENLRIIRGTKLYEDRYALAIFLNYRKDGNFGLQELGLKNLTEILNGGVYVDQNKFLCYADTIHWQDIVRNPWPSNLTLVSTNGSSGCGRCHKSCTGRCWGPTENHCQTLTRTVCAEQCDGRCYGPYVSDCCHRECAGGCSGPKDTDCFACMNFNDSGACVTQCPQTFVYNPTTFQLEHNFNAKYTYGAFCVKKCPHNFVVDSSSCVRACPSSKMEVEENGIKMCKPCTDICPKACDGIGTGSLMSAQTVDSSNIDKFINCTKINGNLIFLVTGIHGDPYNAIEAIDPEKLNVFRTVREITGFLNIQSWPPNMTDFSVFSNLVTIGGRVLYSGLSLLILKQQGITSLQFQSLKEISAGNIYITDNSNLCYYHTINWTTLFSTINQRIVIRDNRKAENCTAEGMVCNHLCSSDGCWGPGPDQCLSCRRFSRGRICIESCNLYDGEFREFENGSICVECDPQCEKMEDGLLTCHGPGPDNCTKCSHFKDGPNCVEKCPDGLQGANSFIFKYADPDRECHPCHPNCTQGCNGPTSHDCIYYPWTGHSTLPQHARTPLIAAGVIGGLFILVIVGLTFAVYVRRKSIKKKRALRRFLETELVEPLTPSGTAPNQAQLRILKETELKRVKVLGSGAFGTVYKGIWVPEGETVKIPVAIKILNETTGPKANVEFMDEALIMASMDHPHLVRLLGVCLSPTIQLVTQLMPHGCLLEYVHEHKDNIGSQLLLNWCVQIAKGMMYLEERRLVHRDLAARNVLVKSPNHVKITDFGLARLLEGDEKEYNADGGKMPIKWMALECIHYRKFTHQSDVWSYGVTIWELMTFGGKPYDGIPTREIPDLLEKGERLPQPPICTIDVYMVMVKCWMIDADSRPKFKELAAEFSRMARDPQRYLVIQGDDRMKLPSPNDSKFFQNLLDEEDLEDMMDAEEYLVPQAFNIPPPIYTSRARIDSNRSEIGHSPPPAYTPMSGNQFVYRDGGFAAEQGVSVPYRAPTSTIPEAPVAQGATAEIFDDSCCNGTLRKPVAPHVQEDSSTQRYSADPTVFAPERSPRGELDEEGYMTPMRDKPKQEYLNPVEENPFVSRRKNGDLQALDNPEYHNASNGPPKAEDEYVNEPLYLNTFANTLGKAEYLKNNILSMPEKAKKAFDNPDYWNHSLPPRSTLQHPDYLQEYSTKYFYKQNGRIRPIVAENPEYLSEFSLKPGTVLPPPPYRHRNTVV
smiles,measurement,setting,value
FC(F)(F)CNc1nccc(-c2cnn3ncccc23)n1,inhibition,[1],4.55%
same,inhibition,[2],4.36%
same,inhibition,[3],3.96%
same,inhibition,[4],0.32%
same,inhibition,[5],1.93%
same,inhibition,[6],4.52%
same,inhibition,[7],3.89%
same,inhibition,[8],13.2%
same,inhibition,[9],14%
same,inhibition,[10],1.02%
O=C(Nc1n[nH]c2nnc(-c3cccnc3)cc12)C1CC1,inhibition,[1],3.72%
same,inhibition,[2],0.63%
same,inhibition,[3],2.01%
same,inhibition,[4],2.37%
same,inhibition,[5],0.6%
same,inhibition,[6],-2.7%
same,inhibition,[7],-0.28%
same,inhibition,[8],-0.62%
same,inhibition,[9],1.8%
same,inhibition,[10],-1.4%
O=C1Nc2ccccc2/C1=C1\CCc2cc(O)ccc21,inhibition,[1],9.85%
same,inhibition,[2],7.65%
same,inhibition,[3],3.73%
same,inhibition,[4],1.66%
same,inhibition,[5],2.84%
same,inhibition,[6],0.88%
same,inhibition,[7],-3.46%
same,inhibition,[8],8.95%
same,inhibition,[9],13.7%
same,inhibition,[10],7%
Nc1nccc(-c2c(-c3ccc(F)cc3)ncn2C2CCNCC2)n1,inhibition,[1],3.74% and 17%
same,inhibition,[2],-8.29% and 1.29%
same,inhibition,[3],-2.02% and 2.97%
same,inhibition,[4],-1.79% and 2.99%
same,inhibition,[5],1.69% and 3.45%
same,inhibition,[6],-4.63% and -1.31%
same,inhibition,[7],-2.23% and 2.46%
same,inhibition,[8],3.28%
same,inhibition,[9],-6.69% and 9.1%
same,inhibition,[10],-1.84% and 2.2%
CCN1CCC(C(=O)Nc2n[nH]c3nnc(-c4cccc(F)c4F)cc23)CC1,inhibition,[1],0.53%
same,inhibition,[2],0.69%
same,inhibition,[3],1.64%
same,inhibition,[4],0.49%
same,inhibition,[5],-0.12%
same,inhibition,[6],1.2%
same,inhibition,[7],0.02%
same,inhibition,[8],-0.85%
same,inhibition,[9],0.79%
same,inhibition,[10],-0.15%
Fc1ccc(Nc2nccc(-c3c(-c4ccc(C(F)(F)F)cc4)nn4ncccc34)n2)cc1F,inhibition,[1],6.54%
same,inhibition,[2],4.44%
same,inhibition,[3],1.93%
same,inhibition,[4],2.27%
same,inhibition,[5],1.26%
same,inhibition,[6],-0.32%
same,inhibition,[7],-1.28%
same,inhibition,[8],9.22%
same,inhibition,[9],10.4%
same,inhibition,[10],4.97%
NS(=O)(=O)c1cccc(N/C=C2\C(=O)Nc3ccccc32)c1,inhibition,[1],10.8%
same,inhibition,[2],5.46%
same,inhibition,[3],2.58%
same,inhibition,[4],4.23%
same,inhibition,[5],3.73%
same,inhibition,[6],1.3%
same,inhibition,[7],-0.02%
same,inhibition,[8],13.3%
same,inhibition,[9],14.6%
same,inhibition,[10],3.91%

# — ChEMBL document CHEMBL1961873, “Compounds: GSK PKIS; Assays: Nanosyn kinase panel” (2012)
